HepG2 viability: kills HepG2 cells in TGF-b inhibitor counter-screen. Potency, µM (titrated, usually from 46.1 µM), usual class: cytotoxic. AID 588856. hit rate 0.76% among 410,000. HepG2 CAGA-GFP viability, ATP luminescence, 18 h
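HepG2 CAGA-GFP cells (1000/well, DMEM with 1% FBS) received compound, then TGF-beta at 500 pg/mL final, and were incubated 18 hours at 37 degrees C. Viability was read by CellTiter-Glo luminescence. Media-only wells were set as complete cell-killing and DMSO as no toxicity.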
TGFb SMAD3 inh: TGF-b pathway inhibition; HepG2 CAGA-GFP TGF-b/SMAD3 reporter, GFP fluorescence, 18 h; TGF-beta stimulated, 500 pg/mL final; AID 588855; hit rate 1.2% among 410,000; Potency, µM (titrated, usually from 46.1 µM), most hits filed as inhibitors; note: nearly all actives have a fitted effect of over 65% in size
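HEPG2 CAGA-GFP reporter cells (1000/well, DMEM with 1% FBS) received compounds, then recombinant TGF-beta at 500 pg/mL final for 18 hours at 37 degrees C. Per-cell GFP summed per well was normalised to unstimulated and stimulated DMSO controls before curve fitting.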
IL1B secr inh: inhibitors of inflammasome signaling (IL-1 beta secretion); activity change, % at 57.5 µM; THP-1 LPS/ATP IL-1B secretion, AlphaLISA, 16 h; active compounds read low; hit rate 4.7% among 360,000; in the data active = activity change below about -50%; inconclusive = mostly about -30% to -49%
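THP-1 cells pretreated 1 hr with compounds (up to 57.5 uM final), then stimulated with LPS (250 ng/mL final) plus ATP (1.25 mM final); secreted IL-1B measured by AlphaLISA after 16 hr, decreased signal indicating inhibition.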
TDP1 block: TDP1 (human) enzyme inhibition; Q9NUW8; recombinant TDP1, AlphaScreen DNA substrate cleavage; Potency, µM (highest dose often 130 µM), hits mostly inhibitors; hit rate 0.28% among 350,000; AID 485290; note: nearly all actives have a fitted effect of over 40% in size
Target sequence (Q9NUW8 whole entry, looked up): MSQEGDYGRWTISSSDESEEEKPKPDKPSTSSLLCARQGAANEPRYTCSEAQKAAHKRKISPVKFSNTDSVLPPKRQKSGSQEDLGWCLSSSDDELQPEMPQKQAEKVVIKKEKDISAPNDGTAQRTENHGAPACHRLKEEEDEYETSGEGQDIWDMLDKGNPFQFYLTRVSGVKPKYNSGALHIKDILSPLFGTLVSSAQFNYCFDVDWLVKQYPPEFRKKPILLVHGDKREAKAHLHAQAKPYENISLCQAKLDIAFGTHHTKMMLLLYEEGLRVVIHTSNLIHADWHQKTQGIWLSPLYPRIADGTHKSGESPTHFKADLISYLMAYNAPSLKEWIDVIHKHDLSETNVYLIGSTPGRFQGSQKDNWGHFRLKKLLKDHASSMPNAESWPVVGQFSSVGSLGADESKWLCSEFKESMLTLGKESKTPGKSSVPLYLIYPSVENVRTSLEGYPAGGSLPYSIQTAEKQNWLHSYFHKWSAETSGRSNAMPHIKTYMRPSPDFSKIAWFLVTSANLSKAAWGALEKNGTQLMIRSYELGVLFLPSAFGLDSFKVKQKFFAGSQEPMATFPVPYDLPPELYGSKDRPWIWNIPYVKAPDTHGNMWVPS
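Recombinant E. coli-expressed Tdp1 (1 nM) preincubated with compound 15 min at RT, then 5'-biotin/3'-phosphotyrosine-FITC DNA substrate (15 nM) added for 5 min. AlphaScreen beads (10 ug/ml) added, 10 min RT; tyrosine-FITC cleavage read as signal loss.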
DT40 TDP1 CPT: DT40-hTDP1 cell growth loss with CPT; chicken DT40 Tdp1-/-;hTDP1 cells + 20 nM CPT, ATP luminescence, 48 h; Potency, µM (series often up to 46.2 µM), actives largely listed as inhibitors; hit rate 12% among 420,000; AID 686979; note: nearly all actives have a fitted effect of over 55% in size
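Cell growth measured by CellTiter-Glo luminescence after a minimum 48 h, 37 C compound exposure with 20 nM CPT in Tdp1-knockout DT40 cells stably expressing hTDP1, seeded 400/well; qHTS titration format.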
TDP1 cell noCPT: qHTS for Inhibitors of human tyrosyl-DNA phosphodiesterase 1 (TDP1): qHTS in cells in absence of CPT | DT40 Tdp1-/- hTDP1 cells, no CPT, ATP luminescence, 48 h | hit rate 15% among 420,000 | Potency, µM (highest dose often 46.2 µM), hits mostly inhibitors; note: nearly all actives have a fitted effect of over 55% in size
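Luminescent ATP content (CellTiter-Glo) served as the growth readout. Knockout chicken DT40 cells expressing human TDP1 were exposed to compounds without camptothecin for a minimum 48 hr at 37 °C.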
Numbers stand for hits; – = inactive; ? = inconclusive; · = not tested or not shown; [ ] = another dose, or the depositor's remark. Sampled rows, rich in hits. Any-hit rate of the full collection: about 18%. Unless noted, calls come from the whole dose curve; as a rule, active = well fitted curve in the direction sought with a large enough effect; inconclusive = small, poorly fitted or top-dose-only effect, or another doubt; inactive = no such curve, though single readings can be large; an effect the other way counts as inactive or inconclusive.

SMILES | HepG2 viability | TGFb SMAD3 inh | IL1B secr inh | TDP1 block | DT40 TDP1 CPT | TDP1 cell noCPT
Cc1ccc(-n2c(=O)c3c(cnn3C)n(CC(=O)Nc3cc(C)ccc3C)c2=O)cc1 | – | – | · | – | – | –
COC(=O)c1ccncc1C(=O)Nc1ccc(Oc2ncc(C(F)(F)F)cc2Cl)cc1 | – | – | – | · | – | –
CCN(CCn1cccn1)Cc1cn[nH]c1-c1cccc2ccccc12 | – | – | – | – | – | –
CCCC1=C(C(=O)OCC)C(c2cc(Cl)cc(OC)c2OCC(=O)OCC)NC(=O)N1 (configuration not stated) | – | – | – | – | ? | 23µM
COC(=O)C1=C(C(=O)OC)[C@@H]2N(Cc3ccccc3)c3ccccc3[C@@]23C[C@@H](C(=O)OC)N(C(=O)c2ccco2)C3=N1 | · | · | · | –[12.3 µM] | · | ·
COc1ccc(C(=O)NCC(c2ccc3c(c2)OCO3)N2CCN(C)CC2)cc1 (configuration not stated) | – | – | · | – | – | –
CC1(Oc2ccc(Cl)cc2)CCN(Cc2ccc(-c3ccccn3)cc2)C1 (configuration not stated) | – | – | – | · | ? | ?
N#CCCn1nc(-c2ccc(Br)cc2)cc1Nc1ccccc1NC(=O)C(F)(F)F | – | ? | -78 | – | ? | ?
Cc1cccc(-c2ccc(-c3cc(=O)oc4cc(C)cc(C)c34)cc2)c1 | · | · | · | – | · | ·
COc1ccc(N2CCN(C3CCCN(Cc4cccc(OC)c4)C3)CC2)cc1 (configuration not stated) | – | – | – | – | – | –
Cc1nc2ccccc2n1/N=C/c1ccc([N+](=O)[O-])s1 | – | 6.31µM | ? | – | 3.66µM | 5.17µM
O=C(CSc1ncc(-c2ccc(F)cc2)n1Cc1ccco1)Nc1ccc2c(c1)OCO2 | – | ? | -64 | – | 29µM | ?
CCOc1ccc(C(=O)NCc2ccco2)cc1OC | – | – | – | · | – | –
Nc1ccccc1C(=O)N1CCCC1 | – | – | – | – | – | –
COc1ccc(/C=C2\SC(=S)N(CC3CCCO3)C2=O)cc1 (configuration not stated) | – | – | – | – | – | –
Cc1cccc(NC(=O)C2Cc3ccccc3O/C2=N\O)c1 (configuration not stated) | – | – | – | · | – | –
COCCn1c(SCC(=O)Nc2ccc(Cl)c(S(=O)(=O)N(C)C)c2)nc2ccccc21 | – | – | – | – | ? | 16µM
CCOc1ccc(NC(=S)Nc2ccccc2C2(C)CC2)cc1 | – | ? | ? | – | ? | 8.2µM
CN1C(=S)SC2CS(=O)(=O)CC21 (configuration not stated) | – | – | · | – | – | –
O=C(CCNc1cccc(Cl)c1)c1ccco1 | – | ? | – | – | 7.3µM | 8.2µM
O=S(=O)(Nc1ccc(Br)cc1)c1ccc2nc(-c3ccccc3)[nH]c2c1 | – | ? | · | – | ? | ?
COc1cc(Cl)cc(/C=N\NC(=O)c2ccc3c(c2)OCO3)c1O | – | 11µM | – | · | ? | –
CCCc1nc2ccccc2n2c(-c3cccc(C)c3)c3c(=O)n(C)c(=O)n(C)c3c12 | – | – | · | – | ? | 8.2µM
COc1ccc(CN(CC(=O)NCc2ccccc2)C(=O)CCC(=O)Nc2nccs2)cc1 | – | – | – | · | – | –
CCOCCCN(Cc1ccco1)C(=O)c1cc2c(=O)[nH]c3ccc(C)cc3c2s1 | – | ? | – | – | 23µM | 12µM
SMILES | HepG2 viability | TGFb SMAD3 inh | IL1B secr inh | TDP1 block | DT40 TDP1 CPT | TDP1 cell noCPT
CCCCCn1c(CN2CCN(c3ccc(OC)cc3)CC2)nc2c1c(=O)[nH]c(=O)n2C | – | ? | · | – | ? | 23µM
CC(C)CCNC(=O)c1cnc2sc(N3CCCCCC3)nn2c1=O | – | – | · | – | 16µM | 21µM
CCOC(=O)c1c(C)n(C)c2c(C)cc(O)c(OC(=O)CC)c12 | – | – | – | – | 7.3µM | ?
CCOC(=O)c1cc(CC)sc1/N=C/c1c(O)ccc2ccccc12 | – | – | – | – | – | ?
Clc1ccc(-c2nnc(Sc3nc4ccccc4o3)c3ccccc23)cc1 | – | ? | -103.7 | – | ? | 16.4µM
CCOC(CCn1c(SCc2cccc([N+](=O)[O-])c2)nc2ccccc2c1=O)OCC | – | – | – | – | 16µM | ?
Cc1ccc(C(=O)Nc2nc3n(n2)C(c2ccccc2)CC(=O)N3)cc1 (configuration not stated) | – | – | – | – | – | –
CC(NC(=O)C12CC3CC(CC(C3)C1)C2)C(=O)N/N=C/C1=C(N2CCOCC2)C(=C\c2ccccc2)/CC1 (configuration not stated) | – | – | – | – | ? | 20.6µM
O=C(NCc1ccc(Cl)cc1)C(=O)NCC(c1cccs1)S(=O)(=O)c1cccs1 (configuration not stated) | – | – | · | – | – | ?
Cc1cc(C)cc(Oc2nc(C(F)(F)F)nc3ccccc23)c1 | – | – | – | – | 18µM | 21µM
CCN(CC)S(=O)(=O)c1cc(NC(=O)c2cc([N+](=O)[O-])ccc2N2CCOCC2)ccc1C | – | – | – | – | ? | 16µM
COc1cc(C2CC(=O)N(Cc3cccc(F)c3)c3ccccc3S2)cc(OC)c1OC (configuration not stated) | – | ? | · | – | · | ·
Cn1c(N)c(C(=O)COC(=O)c2ccnc3ccccc23)c(=O)n(C)c1=O | – | – | – | – | – | –
Cc1noc(C)c1C(=O)OCC(=O)Nc1c(F)cccc1F | – | – | – | – | 16µM | 18µM
O=C(N/N=C/c1ccccc1)C(O)c1ccccc1 (configuration not stated) | – | – | – | · | – | –
CCOC(=O)c1c(NC(=O)CC)sc2c1CCN(Cc1ccccc1)C2 | – | – | – | · | ? | ?
O=C(Nc1ccccc1)C1=C[C@@H](c2coc3ccccc3c2=O)C[C@@H](OCc2ccc(CO)cc2)O1 | – | – | – | – | ? | 14.6µM
CNC(=S)N1N=C(c2ccc(C)cc2)CC1c1cc(OC)ccc1OC (configuration not stated) | – | – | – | – | ? | 9.2µM
N#Cc1c(N)nc(SCc2ccccc2)c(C#N)c1-c1ccco1 | – | ? | -73 | – | ? | ?
CC(C)(C)N1C(=O)[C@H]2[C@@H](c3ccc(Br)cc3)N3C(=O)N(c4ccccc4)C(=O)[C@@]3(C)[C@H]2C1=O | – | – | – | · | – | –
COc1ccc(CCNC(=O)CCN2C(=O)c3cccc4cccc(c34)C2=O)cc1OC | – | – | – | – | ? | –
COC(=O)N1C(=O)[C@](CC(C)C)(c2ccccc2)N1C(=O)OC | – | 8.91µM | · | · | 20.6µM | 16.4µM
